Assay outcomes as filed in PubChem BioAssay.
ATXN viability – reduces viability in counter-screen for ATXN expression inhibitors. S2 cells (HEK-293 line with an ATXN2-luciferase reporter) viability, CellTiter-Fluor protease fluorescence, 24 h. Potency, µM (doses to about 56.7 µM), usual class: cytotoxic. 0.49% of 400,000 active. AID 651635; note: potency is the fitted concentration of half-maximal effect; nearly all actives have a fitted effect of over 40% in size
IL1B secr inh – inflammasome signaling inhibition, IL-1 beta readout; AID 743279; 4.7% of 360,000 active; activity change, % at 57.5 µM; THP-1 LPS/ATP IL-1B secretion, AlphaLISA, 16 h; stronger effect = lower value; in the data active = activity change below about -50%; inconclusive = mostly about -30% to -49%; note: % is set by controls: 0 for no effect and ±100 for the full control effect
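Secreted IL-1B measured by AlphaLISA bead assay after 16 h compound exposure of THP-1 cells; compounds (final up to 57.5 uM) added 1 h before LPS (250 ng/mL) and ATP (1.25 mM) stimulation; lower signal means less secretion.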
USP1-UAF1 inh – USP1/UAF1 (human) deubiquitinase inhibition | 0.23% of 390,000 active | recombinant USP1/UAF1, Ub-Rhodamine cleavage fluorescence | O94782 | Potency, µM (series often up to 57.1 µM), without a hit: top-dose activity change, negative = inhibition, most hits filed as inhibitors; note: potency is the fitted concentration of half-maximal effect; % is set by controls: 0 for no effect and ±100 for the full control effect; nearly all actives have a fitted effect of over 60% in size
Target sequence (O94782 whole entry, looked up): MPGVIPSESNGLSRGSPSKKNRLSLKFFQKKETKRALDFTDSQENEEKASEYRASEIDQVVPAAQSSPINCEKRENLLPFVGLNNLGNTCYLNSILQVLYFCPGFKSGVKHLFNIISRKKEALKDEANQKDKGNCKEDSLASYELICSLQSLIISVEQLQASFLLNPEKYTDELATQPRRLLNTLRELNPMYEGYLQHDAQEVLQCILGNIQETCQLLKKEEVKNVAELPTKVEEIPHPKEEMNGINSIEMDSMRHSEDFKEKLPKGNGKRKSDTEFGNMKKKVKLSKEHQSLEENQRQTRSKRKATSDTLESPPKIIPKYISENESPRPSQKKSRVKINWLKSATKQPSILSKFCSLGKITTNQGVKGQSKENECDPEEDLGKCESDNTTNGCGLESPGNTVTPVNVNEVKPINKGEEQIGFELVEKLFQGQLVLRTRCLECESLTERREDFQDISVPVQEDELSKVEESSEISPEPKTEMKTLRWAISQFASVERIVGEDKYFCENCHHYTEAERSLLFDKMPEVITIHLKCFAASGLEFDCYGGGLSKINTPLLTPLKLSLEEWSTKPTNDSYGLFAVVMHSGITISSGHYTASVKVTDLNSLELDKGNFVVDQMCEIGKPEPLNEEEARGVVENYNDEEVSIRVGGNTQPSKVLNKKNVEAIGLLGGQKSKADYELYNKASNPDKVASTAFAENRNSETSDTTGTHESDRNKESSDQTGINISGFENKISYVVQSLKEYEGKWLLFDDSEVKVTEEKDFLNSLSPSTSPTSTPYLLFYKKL
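USP1/UAF1 complex (1 nM) preincubated 15 min at room temperature with compound, then Ub-Rho substrate (150 nM final) added. Kinetic fluorescence at 480/540 nm over 6 reads at 60 s intervals; 50 mM HEPES pH 7.8, 0.5 mM EDTA, 0.1 mg/ml BSA, 1 mM TCEP, 0.01% Tween-20.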
ATXN2 expr inh – inhibitors of ATXN2 expression. HEK-293 ATXN2-luciferase reporter, luminescence, 24 h. Potency, µM (highest dose often 57 µM), for inactives: top-dose activity change, negative = inhibition, hits mostly inhibitors. 0.72% of 360,000 active; note: potency is the fitted concentration of half-maximal effect; % is set by controls: 0 for no effect and ±100 for the full control effect; nearly all actives have a fitted effect of over 55% in size
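qHTS (up to 57 uM final) was run with 24 h compound exposure of reporter cells at 37 °C. Each well was multiplexed: SteadyGlo luminescence measured ATXN2-luciferase expression after a fluorogenic Gly-Phe-AFC viability readout (25 uM final).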
USP2a inh – inhibitors of human ubiquitin-specific protease USP2a; 0.01% of 330,000 active; O75604; USP2 core, Ub-CHOP2 coupled fluorogenic reporter, 485/531; Potency, µM (doses to about 38.3 µM), for inactives: at the highest dose activity change, negative = inhibition, hits mostly inhibitors;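 note: potency is the fitted concentration of half-maximal effect; plate controls were DMSO wells for no effect and full inhibition by NEM control for full effect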
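Cell-free coupled assay: 10nM USP2 core preincubated 30min RT with compound in Tris-HCl pH 8.0/CaCl2/CHAPS buffer, then 25nM Ub-CHOP2 and 25nM reporter substrate; fluorescence (Ex 485/Em 531) read after 60min RT, normalized to NEM inhibition, concentration-response curves fitted.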
* marks the source's active call; other numbers are inactive results; i = inactive; ? = inconclusive; · = no result shown; [ ] = dose if it differs, or a comment. Sampled rows, rich in hits. Any-hit rate of the full collection: about 4.8%. Unless noted, calls come from the whole dose curve; as a rule, active = well fitted curve in the direction sought with a large enough effect; inconclusive = small, poorly fitted or top-dose-only effect, or another doubt; inactive = no such curve, though single readings can be large; an effect the other way counts as inactive or inconclusive.

SMILES | ATXN viability | IL1B secr inh | USP1-UAF1 inh | ATXN2 expr inh | USP2a inh
CCc1ccc2oc(C(=O)Nc3ccccc3OC)cc(=O)c2c1 | i | · | -18% | 3% | ·
O=C(Nc1ccccc1Oc1ccccc1)C1CCCC1 | i | 0 | -19% | -13% | 2%
CN(Cc1ccccc1)C(=O)CC(=O)N(C)Cc1ccccc1 | i | 10 | -20% | 18% | -2%
CCN(CCCNC(=O)c1cc2c(-c3cccc(OC)c3)nn(C)c2s1)Cc1ccccc1 | ? | -84* | -16% | ? | 1%
CCC(c1nnc(SCC(=O)Nc2ccc(NC(C)=O)cc2)n1Cc1ccccc1)N(C)C (stereo not drawn) | i | i | -20% | -5% | 4%
O=C(Cc1ccccc1)Nc1ccc2c(c1)OC1(CCCC1)O2 | i | 0 | -12% | 82% | 0%
CCc1c(C2CC2)ncn1Cc1cccc(-c2ccccc2)c1 | · | -60* | · | · | ·
Nc1ccc(Nc2nc(-c3cc4ccccc4oc3=O)cs2)cc1 | ? | -90* | 1% | -11% | 2%
NS(=O)(=O)c1ccc(SCc2ccccc2)nc1 | i | ? | -3% | 13% | ·
OCC1(CCCc2ccccc2)CCN(C2CCSCC2)CC1 | i | -70* | -9% | -20%[11.3 µM] | 3%
CC(=O)Nc1ccc(S(=O)(=O)N2C(C)CCCC2C)cc1 (stereo not drawn) | i | 9 | -17% | 12% | -1%
Cc1cccc2c1-c1sc(C(=O)NCCCN3CCN(c4ccccc4F)CC3)cc1CO2 | i | · | -25% | -37% | ·
CC1(C)C2CCC(C2)C1(C)NC(=O)CNCC1CCCCC1 (stereo not drawn) | ? | -78* | -31% | -17% | -1%
COC(=O)c1ccccc1COc1cccn2c(N(C)C(=O)CCC3CCCC3)c(C)nc12 | ? | -15 | · | ? | ·
O=C(COc1ccc(/C=N/NC(=O)c2cc3ccccc3o2)cc1Cl)Nc1ccccc1 | 8.9µM* | -98* | -8% | 10µM* | -2%
Cc1ccc(CNCc2ccc3c(c2)n(C)c(=O)n3C)cc1 | i | · | 5% | -14% | ·
c1ccc(-c2nnc3oc(-c4cccs4)nn23)cc1 | ? | -104* | -24% | · | ·
CCOc1ccc2oc(C(=O)NCc3ccccc3CN3CCCC3)c(C)c2c1 | i | -57* | -21% | ? | 3%
CCCCCCN1CCN(C2CN(Cc3ccc([N+](=O)[O-])cc3)S(=O)(=O)C2)CC1 (stereo not drawn) | i | -10 | 2% | -3% | ·
Cc1[nH]nc2nc(SCC(=O)NC3CCCCC3)n(-c3ccc(Br)cc3)c(=N)c12 | 20µM* | 51 | -18% | 13µM* | 0%
C[C@]12C=CC(=O)C=C1CC[C@@H]1[C@@H]2[C@@H](O)C[C@@]2(C)[C@H]1CC[C@]2(O)C(=O)COC(=O)CCC(=O)NCCc1ccc(O)cc1 | i | -56* | -12% | 7% | 0%
CC(C)N(Cc1nc(COc2ccccc2)no1)Cc1nccn1C | i | -1 | 2% | · | 5%
CCc1ccccc1NC(=O)c1cnn(-c2ccccc2)c1C | i | -93* | 3% | 18% | 3%
COCCNC(=O)c1c(C)oc2nc(C)nc(N3CCOCC3)c12 | · | · | -21% | · | ·
O=C(ONC1=NCCCCC1)c1cccc([N+](=O)[O-])c1 | i | -5 | ? | -27%[11.3 µM] | 0%
Cc1ccc2nc(Nc3ccc4[nH]c(=O)[nH]c4c3)c(-n3nc(C)cc3C)nc2c1 | ? | -90* | -23% | ? | 0%
CC(=O)SC1CC(=O)C=C2CCC3C4CCC(=O)OC4(C)CCC3C21C (stereo not drawn) | i | -13 | -10% | 7% | ·
Cc1cc(C)cc(OCC(=O)Nc2ccc(N3CCCC3)cc2)c1 | i | -9 | -10% | -17% | ?
Cc1ccc(-c2nc(NC(=O)c3nn(C)cc3[N+](=O)[O-])sc2C)cc1 | ? | -111* | -15% | ? | -2%
